PubChem BioAssay (EPA / NIEHS)
“And” between values parts separate entries of the source, which are not always exact repeats. Equal values may be shown once. The source holds several records for some structures; these can differ, active in one and inactive in another. The source made the active and inactive calls. The calls were made as follows: active = hit-call score of the fitted dose curve at least 0.9, where 1 is the maximum; inactive = score below 0.9.

Each compound was assayed on Plasminogen activator inhibitor-1 (PAI1), SERPINE1 (gene 5054) (assay: BSK_CASM3C_PAI1: BioMAP Diversity Plus: CASM3C Assay for Plasminogen activator inhibitor-1 (PAI1) Biomarker Activity (AID 2284284;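 also: PAI-1 protein level measured by ELISA 24 h after dosing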)). Conditions: primary human coronary artery smooth muscle cells.

Row | SMILES | outcome | AC50
1 | O=C(O)C(F)(OC(F)(F)C(F)(OC(F)(F)C(F)(OC(F)(F)C(F)(F)C(F)(F)F)C(F)(F)F)C(F)(F)F)C(F)(F)F (stereo not drawn) | inactive | –
2 | FC(F)(F)C(F)(F)C(F)(F)C(F)(F)C(F)(F)C(F)(F)CCS | inactive | –
3 | C=C(C)C(=O)OCC(F)(F)C(F)(F)C(F)(F)C(F)(F)C(F)(F)C(F)(F)C(F)(F)F | inactive | –
4 | FC(F)(F)C(F)(F)C(F)(F)C(F)(F)CCI | inactive | –
5 | O=C(O)C(F)(F)C(F)(F)C(F)(F)F | inactive | –
6 | N=C(N)C(F)(F)C(F)(F)C(F)(F)C(F)(F)C(F)(F)C(F)(F)C(F)(F)F | inactive | –
7 | O=C(O)C(F)(OC(F)(F)C(F)(OC(F)(F)C(F)(F)C(F)(F)F)C(F)(F)F)C(F)(F)F (stereo not drawn) | inactive | –
8 | O=C(O)C(F)(F)C(F)(F)C(F)(F)C(F)(F)C(F)(F)C(F)(F)C(F)(F)C(F)(F)C(F)(F)C(F)(F)C(F)(F)C(F)(F)C(F)(F)F | inactive | –
9 | FC(F)(F)C(F)(F)C(F)(F)N(C(F)(F)C(F)(F)C(F)(F)F)C(F)(F)C(F)(F)C(F)(F)F | inactive | –
10 | O=C(O)C=C(C(F)(F)F)C(F)(F)F | inactive | –
11 | O=C(O)C(F)(F)C(F)(F)F | inactive | –
12 | FC(F)(I)C(F)(F)C(F)(F)C(F)(F)I | inactive | 45.7 µM (active) and 49.4 µM (active)
13 | OCC(F)(F)C(F)(F)C(F)(F)F | inactive | –
14 | FC(F)(F)C(F)(F)C(F)(F)C(F)(F)C(F)(F)C(F)(F)C(F)(F)Br | inactive | –
15 | OCC(F)(F)C(F)(F)C(F)(F)C(F)F | inactive | –
16 | OCCCC(F)(F)C(F)(F)C(F)(F)C(F)(F)C(F)(F)C(F)(F)C(F)(F)F | – | 45.3 µM (active) and 48.2 µM (active)
17 | O=S(=O)(OCC(F)F)C(F)(F)F | inactive | –
18 | O=S(=O)(O)C(F)(F)C(F)(F)C(F)(F)C(F)(F)C(F)(F)C(F)(F)C(F)(F)F | inactive | –
19 | OCC(F)(F)C(F)(F)C(F)(F)C(F)(F)C(F)(F)C(F)(F)F | inactive | –
20 | C=CC(=O)OCC(F)(F)C(F)(F)C(F)(F)C(F)(F)COC(=O)C=C | – | 53.7 µM (active) and 53.4 µM (active)
21 | O=C(O)C(F)(F)C(F)(F)C(F)(F)C(F)(F)C(F)(F)C(F)(F)C(F)(F)C(F)(F)C(F)(F)C(F)F | inactive | –
22 | C=C(C)C(=O)OCC(F)(F)C(F)(F)C(F)(F)F | inactive | –
23 | FC(F)(F)C(F)(F)CNCC(F)(F)C(F)(F)F | inactive | –
24 | COC(=O)CCC(F)(F)C(F)(F)C(F)(F)C(F)(F)F | inactive | –
25 | CC(C)(C)C(=O)CC(=O)C(F)(F)C(F)(F)C(F)(F)F | inactive | –
26 | O=C(O)C(F)(F)C(F)(F)C(F)(F)C(F)(F)C(F)(F)C(F)(F)C(F)(F)C(F)(F)Cl | inactive | –
27 | OCC(F)(F)C(F)(F)C(F)(F)C(F)(F)C(F)(F)C(F)F | inactive | –
